# Test results taken from ChEMBL document CHEMBL3988442, “University of Dundee, Small-Polar-MMV Screening Library” (2021).
# Screen size: about 48,000 compounds; about 13,000 (27%) showed an effect of 50% or more. The list shows a part of the results.
# Test system: Wolbachia pipientis
# Experiment: Anti-Wolbachia Cell-Based Screen
# Assay type: functional
# Set-up: scale not given: in the data most compounds retested in dose-response had high values
# Conditions: 5 µM
row,Structure (SMILES),Percent Effect [%]
1,CCN1CC2(CCC1=O)CCN(C(=O)C(O)c1cccc(Cl)c1)CC2 (stereo not given),-4.5
2,O=C1CCC[C@]2(CN(S(=O)(=O)N3CCOCC3)C[C@H]2c2cccnc2)N1,174.7
3,CN(C1CCN(c2ccccn2)CC1)S(=O)(=O)c1cccs1,-12.42
4,CC(C)Sc1nnnn1C1CCCC1,-35.1
5,CN(C)CC(=O)N1CCc2ncnc(-c3ccsc3)c2CC1,-2.469
6,Cn1cnnc1S(=O)(=O)C1CCN(C(=O)c2ccsc2)CC1,-15.33
7,Cc1ccc([C@@H]2CN(C(=O)c3csc(C)n3)C[C@H]2NC(=O)C2CC2)cc1,-2.75
8,Cc1nc(CN(C)C2CCN(CCc3ccc4c(c3)CCO4)C2)no1 (stereo not given),131.2
9,CCSc1ccc(C(=O)N2CCC3(CC2)[C@H](O)C[C@@H]3O)s1,100.2
10,Cc1nccn1-c1cc(CNC(=O)C2CCC(=O)N2)ccn1 (stereo not given),-0.872
11,Cc1ccc(C)c(C(O)CN(C)Cc2nnc3ccccn23)c1 (stereo not given),-3.237
12,CCn1ccnc1CN1CCCN(C(=O)c2cnc(C)cn2)CC1,120.4
13,CN1CCN(Cc2nc3c(s2)CCCC3)[C@H]2CS(=O)(=O)C[C@H]21,-12.07
14,Cc1ccc2nc(C(=O)N3CCNC(=O)C3c3cccc(F)c3)cn2c1 (stereo not given),-1.772
15,CC(C)c1ncc2c(n1)CN(CC(=O)Nc1ccncc1)CC2,121.8
16,O=C(NCc1ccc(CN2CCCC2)cc1)NCc1ccon1,-9.348
17,Nc1nc2c(c(=O)[nH]1)CCN(C(=O)c1cccc3nccnc13)C2,6.132
18,CN(C(=O)CN1CCCC1Cc1ccccc1)c1ccccc1 (stereo not given),21.48
19,CCN(C)c1ccc(CNC(=O)c2ccc(NC(N)=O)cc2)cc1F,-59.71
20,CCn1c(C2CCCN(Cc3cccc4cnccc34)C2)nn(C)c1=O (stereo not given),3.036
21,CC(C)COc1cncc(N2CCCC(CC(N)=O)C2)n1 (stereo not given),119.8
22,CN1CCN(C(=O)c2cnsn2)c2ccc(F)cc21,79.94
23,COCCNC(=O)c1cc2c(nc1O)CC(c1cccs1)CC2=O (stereo not given),7.497
24,O=C(c1cccc2c1OCCO2)N1CCCC(n2ccnc2)C1 (stereo not given),-8.704
25,COc1cc(F)c(S(=O)(=O)NCc2ccnc(N(C)C)n2)cc1OC,0.6803

row,Structure (SMILES),Percent Effect [%]
1,CN(CCNC(=O)Nc1cnn(C)c1)Cc1ccc(F)cc1,113
2,Cc1cccc(CN2C[C@@H]3CN(C(=O)NC(C)C)C[C@@H]3C2=O)c1,0.03785
3,CCOC1CC2(CCN(C(C)=O)CC2)c2cc(F)ccc21 (stereo not given),-13.1
4,COc1cccc(CCC2CCCN(C(C)=O)C2)c1 (stereo not given),-117.1
5,CN(C)CCn1c2c(ccc1=O)CCN(Cc1ccncc1)CC2,102
6,COCC(=O)NC1CC2(CCN(CCO)CC2)c2ccccc21.O=C(O)C(F)(F)F (stereo not given),86.71
7,O=C(c1ccoc1)N1CCCn2nnc(COCC3CC3)c2C1,-7.176
8,CN1CCN(C(=O)c2ncn3c2CN(C)S(=O)(=O)c2ccccc2-3)CC1.O=C(O)C(F)(F)F,82.4
9,CC(C)NC(=O)CS(=O)(=O)Cc1cc(Cl)c2c(c1)OCCO2,2.891
10,FCCOc1cccc(NCc2c[nH]nc2-c2cccnc2)c1,-17.01
11,N#Cc1cccc(C(=O)NC2CCc3c(ccc(=O)n3CC3CC3)C2)c1 (stereo not given),110.8
12,Cc1cccc(OC2CCN(c3ccc(C#N)cn3)CC2)n1,-50.95
13,Cc1cc(F)c2c(c1)CCCN2C(=O)c1cncc(Br)c1,14.39
14,CC(C)C(Sc1nnnn1C1CC1)C(=O)NCc1ccccc1 (stereo not given),90.27
15,COC(=O)c1cnc2c(c(C)nn2C)c1OC,97.33
16,CN(CCC#N)C(=O)CN1CCCC1c1ccsc1 (stereo not given),1.248
17,CC(C)(C)c1cnc(CN2CCC(NC(=O)Nc3ccccc3)CC2)o1,8.013
18,CC(=O)N1CCC(n2ccc(-c3cnc(N4CCOCC4)nc3)n2)CC1,94.2
19,CCC(CC)CS(=O)(=O)NC(=O)C1CCCC1,-11.88
20,Cc1cc(C)n(CCN2CCN(C(=O)c3ccccc3Br)CC2)n1,0.6022
21,COCC(=O)N1CCC2(CCCN(Cc3cc(OC)ccc3F)C2)C1 (stereo not given),2.404
22,Cc1cc2c(=O)n3c(nc2s1)CCN(Cc1cnn(C)c1C)CC3.Cl,-7.845
23,CCOc1ccccc1N(C)C(=O)c1cscn1,11.28
24,Cn1cnc2c1C(COCC1CC1)CN(Cc1ccc3c(c1)OCO3)C2.O=C(O)C(F)(F)F.O=C(O)C(F)(F)F (stereo not given),34.98
25,CN(Cc1ccsc1)c1nc(-c2ccccn2)nc2c1CCNCC2,9.446
